This passage reports Potency and outcome results from PubChem BioAssay (Tox21).

Structures are written as SMILES. Inconclusive results are not listed. The source made the active and inactive calls. Unless noted, calls follow the shape of the dose curve; as a rule, active = well fitted curve in the direction sought with a large enough effect in the repeat runs; inconclusive = weak or mixed curves; inactive = no such curve, though single readings can be large; an effect the other way counts as inactive or inconclusive.

Assay [1] in a line: qHTS assay to identify small molecule agonists of the estrogen receptor alpha (ER-alpha) signaling pathway in the presence of an antagonist - cell viability counter screen (AID 1259386).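 Also: cells exposed to compounds for 22 h at 37 °C before the viability read; nearly all actives have a fitted effect of over 30% in size.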 Also: potency is read from the fitted curve at half-maximal effect. The note with it: VM7Luc4E2 viability, CellTiter-Fluor fluorescence, 22 h; series mostly up to 92.4 µM. The procedure, abridged:
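Fluorescent CellTiter-Fluor viability signal from VM7Luc4E2 cells, with the reagent added during the final hour of a 22hr compound exposure at 37C in the presence of 10.0nM ICI-182,780.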

Assay [2] has as its target Progesterone receptor (Homo sapiens) (UniProt P06401). Description: qHTS assay to identify small molecule agonists of the progesterone receptor (PR) signaling pathway (AID 1346784; calls by dose curve; also: nearly all actives have a fitted effect of over 30% in size; also: potency is read from the fitted curve at half-maximal effect). The note with it: PR-UAS-bla HEK293T, beta-lactamase FRET ratio, 16 h; series mostly up to 92.4 µM. An outline of the steps: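 Seed PR-UAS-bla HEK 293T cells (2% charcoal-stripped FBS), incubate 6 hr at 37C; add compounds in DMSO, 16 hr at 37C; add LiveBLAzer B/G substrate, 2 hr RT; read fluorescence intensity.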

Assay [3] has the same target. As to the kind of experiment: qHTS assay to identify small molecule antagonists of the progesterone receptor (PR) signaling pathway (AID 1346795; active = well fitted inhibition curve with a large enough effect in the signal ratio in the repeat runs, not every such curve was filed as active; the % refers to the signal ratio; also: potency is read from the fitted curve at half-maximal effect). The note with it: PR-UAS-bla HEK293T, beta-lactamase FRET ratio, 16 h; series mostly up to 92.4 µM. An outline of the steps:
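Screening used a GripTite HEK293T line with PR-responsive UAS-beta-lactamase. Cells were challenged with compound in the presence of 1 nM R5020 final for 16 hr at 37C; B/G FRET substrate, 2 hr room temperature, fluorescence.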

Assay [4] in a line: qHTS assay to identify small molecule antagonists of the progesterone receptor (PR) signaling pathway - cell viability counter screen (AID 1346798). Also: nearly all actives have a fitted effect of over 50% in size. The note with it: PR-UAS-bla HEK293T viability, CellTiter-Glo luminescence, 16 h; series mostly up to 92.4 µM. An outline of the steps:
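Measures cytotoxicity in parallel with the PR antagonist reporter read: HEK293T PR-UAS-bla cells get compound and R5020 for 16 hr, and remaining viable cells are quantified by CellTiter-Glo luminescence.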

The nature of assay [5]: qHTS assay to identify small molecule antagonists of the TGF-beta/Smad signaling pathway - cell viability counter screen (AID 1346824). Also: nearly all actives have a fitted effect of over 50% in size. The following applies: SBE-bla HEK293T viability, CellTiter-Glo luminescence; series mostly up to 76.8 µM. An outline of the steps:
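SBE-bla HEK 293T cells, incubated overnight, then compound plus 0.25 ng/mL TGF-beta1 (stock added) for 5 hr at 37 C. Viability was read in the same wells by CellTiter-Glo luminescence after 30 min at room temperature.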

Assay [6] can be described thus: qHTS assay to identify small molecule agonists of the TGF-beta/Smad signaling pathway - cell viability counter screen (AID 1346829). Also: nearly all actives have a fitted effect of over 45% in size. Also: potency is read from the fitted curve at half-maximal effect. The following applies: SBE-bla HEK293T viability, CellTiter-Glo luminescence, 5 h; series mostly up to 76.8 µM. An outline of the steps: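 Tox21 qHTS format: SBE-bla HEK 293T cells treated with DMSO-dissolved compounds for 5 hr; CellTiter-Glo luminescence after 30 min at room temperature.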

The target of assay [7] is Thyrotropin-releasing hormone receptor (Homo sapiens) (UniProt P34981). As to the kind of experiment: qHTS assay to identify small molecule antagonists of the thyrotropin-releasing hormone receptor (TRHR) signaling pathway (AID 1346877; active = well fitted inhibition curve with a large enough effect in the repeat runs, not every such curve was filed as active; also: potency is read from the fitted curve at half-maximal effect). The following applies: TRHR-HEK293, TRH-induced calcium fluorescence, antagonist mode; series mostly up to 51.3 µM. An outline of the steps:
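In this cell-based calcium flux format, HEK293 cells expressing TRHR received test compound for 5 min before the agonist TRH (1 nM final). Dye loading lasted 2 h at 37 °C.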

Assay [8] has the same target. As to the kind of experiment: qHTS assay to identify small molecule agonists of the thyrotropin-releasing hormone receptor (TRHR) signaling pathway (AID 1346891; calls by dose curve; also: potency is read from the fitted curve at half-maximal effect). The note with it: TRHR-HEK293 calcium fluorescence, agonist mode; series mostly up to 57.6 µM. An outline of the steps:
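Overnight-plated (18 h, 37 °C, 5% CO2) TRHR-Hek293 cells; 2 h calcium dye at 37 °C; compound in DMSO; 3-min kinetic fluorescence read.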

Assay [9] in a line: qHTS assay to identify small molecule agonists of the TGF-beta/Smad signaling pathway (AID 1346859; active = well fitted activation curve with a large enough effect in the signal ratio in the repeat runs, not every such curve was filed as active; the % refers to the signal ratio). The note with it: SBE-bla HEK293T, TGF-beta/Smad beta-lactamase reporter, 5 h; series mostly up to 76.8 µM. The procedure, abridged: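 Beta-lactamase reporter activity downstream of Smad binding elements was measured in stably transfected HEK 293T cells; compounds were incubated for 5 hr, substrate for 2 hr at room temperature.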

A short description of assay [10]: qHTS assay to identify small molecule agonists of the progesterone receptor (PR) signaling pathway - cell viability counter screen (AID 1346799; calls by dose curve; also: nearly all actives have a fitted effect of over 45% in size; also: potency is read from the fitted curve at half-maximal effect). The note with it: PR-UAS-bla HEK293T viability, CellTiter-Glo luminescence, 16 h; series mostly up to 92.4 µM. The procedure, abridged:
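Using the same plates as the PR reporter screen, HEK293T PR-UAS-bla cells received compounds for 16 hr at 37C and were then lysed with CellTiter-Glo; luminescence was read 30 min later at room temperature.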

Sequence of Progesterone receptor (Homo sapiens) (P06401 whole entry, looked up): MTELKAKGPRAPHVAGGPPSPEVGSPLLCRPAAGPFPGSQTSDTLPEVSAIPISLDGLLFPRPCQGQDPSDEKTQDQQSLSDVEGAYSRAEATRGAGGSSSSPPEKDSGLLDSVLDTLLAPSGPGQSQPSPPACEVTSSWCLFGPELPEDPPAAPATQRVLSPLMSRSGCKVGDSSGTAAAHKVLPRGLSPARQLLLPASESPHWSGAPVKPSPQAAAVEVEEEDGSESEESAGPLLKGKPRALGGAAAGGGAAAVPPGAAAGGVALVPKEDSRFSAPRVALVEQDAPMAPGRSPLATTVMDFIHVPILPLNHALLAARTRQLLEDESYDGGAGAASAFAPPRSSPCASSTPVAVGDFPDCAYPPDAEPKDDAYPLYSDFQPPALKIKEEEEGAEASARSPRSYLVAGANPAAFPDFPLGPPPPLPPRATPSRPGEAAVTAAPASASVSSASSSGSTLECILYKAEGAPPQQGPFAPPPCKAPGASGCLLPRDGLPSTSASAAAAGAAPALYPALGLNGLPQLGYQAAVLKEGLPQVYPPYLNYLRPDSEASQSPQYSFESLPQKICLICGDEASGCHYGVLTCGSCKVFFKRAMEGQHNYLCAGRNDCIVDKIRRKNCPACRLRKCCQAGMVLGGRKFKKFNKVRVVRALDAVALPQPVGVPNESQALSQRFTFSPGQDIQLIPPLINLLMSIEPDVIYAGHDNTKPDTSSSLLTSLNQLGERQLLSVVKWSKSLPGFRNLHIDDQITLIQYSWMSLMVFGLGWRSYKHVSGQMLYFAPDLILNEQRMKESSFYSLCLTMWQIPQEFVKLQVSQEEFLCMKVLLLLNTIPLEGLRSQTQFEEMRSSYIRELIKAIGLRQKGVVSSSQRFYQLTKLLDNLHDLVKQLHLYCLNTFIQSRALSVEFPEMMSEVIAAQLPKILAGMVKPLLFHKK
Sequence of Thyrotropin-releasing hormone receptor (Homo sapiens) (P34981 whole entry, looked up): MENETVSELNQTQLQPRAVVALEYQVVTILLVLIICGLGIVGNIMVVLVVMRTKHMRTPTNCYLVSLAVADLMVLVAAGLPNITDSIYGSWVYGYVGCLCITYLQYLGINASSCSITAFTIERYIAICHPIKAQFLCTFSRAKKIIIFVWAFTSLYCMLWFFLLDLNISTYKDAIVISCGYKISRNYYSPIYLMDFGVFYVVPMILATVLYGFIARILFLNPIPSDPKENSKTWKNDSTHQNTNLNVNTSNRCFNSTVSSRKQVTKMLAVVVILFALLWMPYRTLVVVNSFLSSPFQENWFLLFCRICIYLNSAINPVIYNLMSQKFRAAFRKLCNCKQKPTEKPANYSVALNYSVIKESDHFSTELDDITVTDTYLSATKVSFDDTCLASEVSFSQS

Consider `C#CC1(O)CCCCC1`, for which the Potency entry in assay [1], in [2], in assay [3], in assay [4], in assay [5] and in [6] was “inactive” throughout. In addition, the Potency entry in assay [7] and in [8] was “inactive” in each case.
Take `CSC(=O)c1c(C(F)F)nc(C(F)(F)F)c(C(=O)SC)c1CC(C)C`: the Potency entry in assay [1], in [2], in assay [4], in assay [5], in assay [6] and in assay [7] was “inactive” throughout. Also, the Potency entry in assay [8] was “inactive”. Also, the Potency in assay [3] was 30.5 µM (active). Moreover, in [9], the result was inactive.
In the case of `ClC(Cl)C(Cl)(Cl)Cl`, the Potency result in assay [1], in [2], in [3], in assay [10], in assay [5] and in [6] was “inactive” throughout. For the same molecule, the Potency result in assay [7] and in assay [8] was “inactive” in each case.
For the molecule `Oc1ccc(Cl)c(Cl)c1`, the Potency result in assay [1], in assay [2], in assay [10], in assay [6], in [7] and in assay [8] was “inactive” throughout. In addition, the Potency in assay [3] is 26.9 µM (active).
With `ClCBr`, the Potency entry in [1], in assay [2], in assay [3], in assay [10], in assay [5] and in [6] was “inactive” throughout. Besides, the Potency result in assay [7] and in assay [8] was “inactive” throughout. The molecule was classed as inactive in assay [9].
For `O=[N+]([O-])c1ccccc1-c1ccccc1`, the Potency entry in [1], in assay [2], in assay [3], in assay [10], in assay [5] and in [6] was “inactive” throughout. Further, the Potency entry in assay [7] and in [8] was “inactive” each time. In assay [9], the call was inactive.
Regarding `CC(=O)[O][Sn]([c]1ccccc1)([c]1ccccc1)[c]1ccccc1`, the Potency in assay [1] is 8.63 µM (active); in assay [3], 0.0486 µM (active); in assay [10] it was 0.433 µM (active); in assay [6], 1.74 µM (active); in assay [7] it was 2.69 µM (active); in assay [8], 4.9 µM (active). Also, the Potency result in [2] was “inactive”.
For `Nc1nc(N)nc(Cl)n1`, the Potency entry in assay [1], in assay [2], in assay [3], in assay [5], in assay [6] and in assay [7] was “inactive” in each case. Also, the Potency result in [8] was “inactive”. In addition, in [9], the call was inactive.
Turning to `C[C@@H]1CC2=CC(=O)CC[C@@H]2[C@H]2CC[C@@]3(C)[C@@H](CC[C@]3(C)O)[C@@H]21`, the Potency result in [1], in assay [3], in assay [5] and in assay [6] was “inactive” throughout. Moreover, the Potency in assay [2] was 0.0017 µM (active). Also, the molecule was called inactive in assay [9].
With `CCn1cc[n+](C)c1` (tested in a mixture with another compound), the Potency entry in assay [1], in assay [2], in [3], in assay [10] and in [6] was “inactive” each time. For the same molecule, in [9], the result was inactive.
Regarding `C[N+]1(C)[C@@H]2CC[C@H]1CC(OC(=O)C(CO)c1ccccc1)C2` (some centres undefined), the Potency entry in assay [1], in assay [2], in [3], in assay [10], in [5] and in assay [6] was “inactive” throughout.
Consider `Nc1nc(N)c(N)c(N)n1`, for which the Potency entry in assay [1], in assay [3], in assay [4], in assay [5], in assay [6] and in [7] was “inactive” each time. In addition, the Potency in [2] was 7.74 µM (active); in [8], 39.1 µM (active).
Take `CC(=O)[O-].CC(=O)[O-].O.O.[Zn+2]`: the Potency entry in assay [1], in assay [2], in assay [3], in assay [10], in assay [5] and in [6] was “inactive” throughout. Also, the molecule was classed as inactive in assay [9].
Consider `Clc1cc(Cl)c(-c2cc(Cl)c(Cl)cc2Cl)cc1Cl`, for which the Potency entry in assay [1], in assay [2], in assay [10], in assay [5], in assay [6] and in assay [7] was “inactive” in each case. For the same molecule, the Potency entry in [8] is “inactive”. In addition, the Potency in [3] is 10.2 µM (active). The molecule was classed as inactive in assay [9].
In the case of `CCC(C)Br` (centres undefined), the Potency entry in [1], in assay [2], in assay [3], in [10], in [5] and in assay [6] was “inactive” throughout. The Potency entry in [7] and in [8] was “inactive” in each case. The result in assay [9] was inactive.
With `COP(=S)(NC(C)C)Oc1ccc(C)cc1[N+](=O)[O-]` (centres undefined), the Potency entry in assay [1], in [2], in [4], in [5], in assay [6] and in [7] was “inactive” in each case. Moreover, the Potency entry in [8] was “inactive”. The Potency in assay [3] is 7.7 µM (active). The call in assay [9] was inactive.
For the molecule `O=C(Nc1ccc(F)cc1F)c1cccnc1Oc1cccc(C(F)(F)F)c1`, the Potency entry in [1], in assay [2], in assay [3], in assay [10], in assay [5] and in [6] was “inactive” each time. The Potency result in [7] and in assay [8] was “inactive” in each case. Besides, in assay [9], the molecule was classed as inactive.
